ELG1 DNA repair – blocks ELG1-dependent DNA repair in HEK293T cells; HEK293T ELG1-luciferase reporter, luminescence, 16 h; DNA damage induced by 5-fluorouridine; Potency, µM (titrated, usually from 46.1 µM), most hits filed as inhibitors; actives 2.3% (n = 330,000); further: nearly all actives have a fitted effect of over 55% in size
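5-Fluorouridine DNA damage + compound/DMSO, 2,000 cells/well, 16 h, 37 °C/5% CO2. ONE-Glo, 30 min RT, luminescence. Readout = decrease in reporter signal.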
RORg inh – blocks mouse ROR gamma transcriptional activity | actives 5.4% (n = 310,000) | Potency, µM (doses to about 53.6 µM), usual class: inhibitors | Drosophila S2 Gal4-RORgamma UAS-luciferase reporter, 20 h; further: nearly all actives have a fitted effect of over 60% in size
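Compounds are pin-transferred onto Drosophila Schneider cells expressing a copper-inducible Gal4–ROR gamma transactivation domain fusion. After 1 hr, copper sulfate is added to 700 uM final; luciferase is read 20 hr later.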
FBPA coupling cs – coupling enzyme interference in Giardia aldolase counter-screen | coupling enzyme system counterscreen, AmpLite Red fluorescence | activity change, negative = inhibition, % at 58.2 µM, hits read low | actives 0.67% (n = 290,000); in the data active means activity change below about -30%
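Compounds tested against the coupling enzymes alone at 57.5 uM final; readout was AmpLite Red fluorescence (525/598 nm) after 20 min at RT.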
TSHR antag – human thyrotropin receptor antagonism | P16473 | TSHR-expressing cells, TSH-stimulated cAMP HTRF, 2 h; stronger effect = lower value | activity change, negative = inhibition, % at 11.5 µM | actives 0.2% (n = 330,000) | AID 504810;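 active means activity change below a set negative limit, meaning inhibition stronger than a set level, cut at about -70% in these data; inconclusive means activity change between two set negative limits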
Target sequence (P16473 whole entry, looked up): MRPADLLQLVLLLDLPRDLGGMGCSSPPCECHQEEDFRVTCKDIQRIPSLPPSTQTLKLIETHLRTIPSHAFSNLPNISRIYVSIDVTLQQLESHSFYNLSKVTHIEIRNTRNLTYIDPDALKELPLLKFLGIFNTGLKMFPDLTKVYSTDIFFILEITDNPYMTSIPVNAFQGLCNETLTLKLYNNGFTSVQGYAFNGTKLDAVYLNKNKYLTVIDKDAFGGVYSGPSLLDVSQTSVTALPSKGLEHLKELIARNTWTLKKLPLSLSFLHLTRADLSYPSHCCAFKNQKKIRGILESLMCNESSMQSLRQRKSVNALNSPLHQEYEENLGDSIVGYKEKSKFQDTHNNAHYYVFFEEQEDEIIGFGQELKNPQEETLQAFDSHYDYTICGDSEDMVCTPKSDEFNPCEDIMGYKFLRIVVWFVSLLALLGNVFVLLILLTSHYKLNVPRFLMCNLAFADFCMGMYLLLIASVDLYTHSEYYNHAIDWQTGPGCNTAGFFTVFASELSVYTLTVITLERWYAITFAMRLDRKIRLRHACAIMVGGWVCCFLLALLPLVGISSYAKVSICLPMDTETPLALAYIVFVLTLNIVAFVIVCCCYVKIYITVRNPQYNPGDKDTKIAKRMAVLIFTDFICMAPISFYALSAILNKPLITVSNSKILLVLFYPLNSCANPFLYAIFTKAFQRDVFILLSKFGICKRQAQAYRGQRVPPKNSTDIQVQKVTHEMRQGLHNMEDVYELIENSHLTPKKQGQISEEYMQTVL
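TSHR-expressing cells, 200/well, pre-treated with compound, then stimulated with EC80 TSH (4nM final) for 2 hours at 37 deg C. cAMP measured by competitive HTRF: anti-cAMP cryptate antibody in lysis buffer plus cAMP-d2, read after 30 minutes at room temperature.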
VP16 counter – inhibits Gal4-VP16 luciferase reporter, ROR gamma counter-screen. actives 3.5% (n = 310,000). Potency, µM (doses to about 53.6 µM), usual class: inhibitors. Drosophila S2 Gal4-VP16 UAS-luciferase, luminescence, 20 h;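 further: Gal4-VP16 expression switched on by copper sulfate through the metallothionein promoter; nearly all actives have a fitted effect of over 50% in size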
Large screens that a line does not name were inactive. Hits are enriched below; roughly 8% of the tested compounds scored in any of these assays. Unless noted, the call rests on the fitted dose curve; in most records, active means well fitted curve in the direction sought with a large enough effect; inconclusive means small, poorly fitted or top-dose-only effect, or another doubt; inactive means no such curve, though single readings can be large; an effect the other way counts as inactive or inconclusive.

O=C(Nc1cccc(S(=O)(=O)C(F)F)c1)c1ccc(S(=O)(=O)N2CCCCC2)cc1	ELG1 DNA repair 13µM, RORg inh inconclusive
CN(C(=S)Nc1ccc(F)cc1)C(c1ccccc1)c1ccccc1	ELG1 DNA repair inconclusive, RORg inh 11µM, VP16 counter inconclusive
O=C(CSc1nnc(CNc2ccc(Cl)cc2)o1)Nc1nc2ccccc2s1	RORg inh 14.1µM, VP16 counter inconclusive
COc1ccccc1CNC(=O)c1c(-c2ccccc2Cl)noc1C	none
COc1ccccc1N1CCN(C(=O)CSc2nc3ccccc3nc2N2CCC(C)CC2)CC1	ELG1 DNA repair 26µM
NCCCC[C@@H](C(=O)NCCCCCCCCCCC(=O)N1CCNCC1)n1cc(CCCC(=O)O)nn1	none (no result: RORg inh, FBPA coupling cs, VP16 counter)
C(=N\Nc1nc(Nc2ccccc2)nc(N2CCCCC2)n1)/c1ccco1	ELG1 DNA repair inconclusive, RORg inh 2.2µM, VP16 counter 13µM
Cc1ccc(-c2nc(N/N=C/c3ccncc3)c3ccccc3n2)cc1	ELG1 DNA repair inconclusive, RORg inh inconclusive, VP16 counter 0.282µM
C/C(=N\NC(=S)NC1CCCCC1)c1ccc(Cl)c(Cl)c1	ELG1 DNA repair inconclusive, RORg inh 1.4µM, VP16 counter 2.8µM
O=C(N/N=C/c1ccc(Cl)s1)c1ccccc1[N+](=O)[O-]	RORg inh 6.3µM, VP16 counter 7.1µM
Cc1cc(NCCN2CCOCC2)n2nc(C)c(-c3ccccc3)c2n1	RORg inh 8.91µM, VP16 counter 10µM
Cc1ccc(NC(=O)c2nnn(-c3ccc4c(c3)OCCO4)c2N)cc1	ELG1 DNA repair inconclusive
NC(=O)C1CCN(c2nc(-c3ccc4c(c3)OCO4)cs2)CC1	none (no result: ELG1 DNA repair, RORg inh, FBPA coupling cs, VP16 counter)
CCOC(=O)C1=C(CC)Nc2ccccc2N=C1NC(=O)c1ccc(C)c(S(=O)(=O)N2CCOCC2)c1	ELG1 DNA repair inconclusive (no result: RORg inh, FBPA coupling cs, VP16 counter)
Cc1ccc(N2CC(C(=O)N3CCC(C(=O)NC(C)(C)C)CC3)CC2=O)cc1 (stereo unspecified)	none
NC(=O)COC(=O)C12CC3CC(CC(O)(C3)C1)C2	none
c1ccc(CNc2nc(-c3ccccn3)nc3ccccc23)cc1	RORg inh 2.5µM, VP16 counter 3.5µM
Cc1ccc(-n2c(Cc3cccc4ccccc34)n[nH]c2=S)c(C)c1	RORg inh 1.1µM, VP16 counter inconclusive
CCN(CC(=O)NCc1cccs1)C(=O)/C=C/c1cc(OC)c(OC)c(OC)c1	none (no result: RORg inh, FBPA coupling cs, VP16 counter)
CCN1CCN(C2=C(NS(=O)(=O)c3ccc(Br)cc3)C(=O)c3ccccc3C2=O)CC1	RORg inh inconclusive, VP16 counter inconclusive (no result: FBPA coupling cs)
O=C1/C(=C/c2cccnc2)SC(=S)N1c1ccc(O)cc1	none
CNC(=S)N1N=C(c2ccc(Br)cc2)CC1c1ccc(OC)cc1 (stereo unspecified)	ELG1 DNA repair inconclusive, RORg inh inconclusive, VP16 counter inconclusive
CCN1CCN(C2=C(NS(=O)(=O)c3ccccc3)C(=O)c3ccccc3C2=O)CC1	ELG1 DNA repair inconclusive, RORg inh 10µM, VP16 counter inconclusive (no result: FBPA coupling cs)
COc1ccccc1NC(=O)NNC(=O)CCN1CCOCC1	TSHR antag inconclusive
O=C(c1cn(Cc2ccccc2)nc1-c1cccnc1)N1CCN(Cc2c(F)cccc2Cl)CC1	ELG1 DNA repair 9.2µM (no result: RORg inh, FBPA coupling cs, VP16 counter)
CCCC(NC(C)C(=O)N1C(C(=O)O)CC2CCCCC21)C(=O)OCC (stereo unspecified)	none (no result: ELG1 DNA repair, TSHR antag)
CCc1ccc(C(O)(CNCc2ccccc2)c2ccccc2)cc1 (stereo unspecified)	VP16 counter 13µM
CN=c1scc(-c2ccco2)n1/N=C/c1ccc(O)c(O)c1	ELG1 DNA repair inconclusive, RORg inh 0.089µM, VP16 counter 0.71µM
CCCn1c(=S)[nH]c2cc(C(=O)N3CCN(C(=O)OCC)CC3)ccc2c1=O	none
CC(=O)c1[nH]c(C)c(C(=O)N2CCCC(Nc3cccc(F)c3)C2)c1C (stereo unspecified)	ELG1 DNA repair inconclusive (no result: FBPA coupling cs)
CCC(C)(C)NC(=O)C(c1ccc(OC)cc1)N(C(=O)CCC(=O)Nc1cc(C)on1)c1ccc(F)cc1 (stereo unspecified)	none
CCN(CCNC(=O)C1CCCN(Cc2nc(-c3ccc(OC)cc3)oc2C)C1)c1ccccc1 (stereo unspecified)	ELG1 DNA repair inconclusive, RORg inh inconclusive, VP16 counter inconclusive
CCC1Sc2ccc(S(=O)(=O)CCC(=O)Nc3ccccc3Cl)cc2NC1=O (stereo unspecified)	TSHR antag -131
Oc1ccc(/C=N/Nc2nc(-c3cccnc3)nc3ccccc23)c(O)c1	ELG1 DNA repair 16.4µM, RORg inh inconclusive, VP16 counter 11.2µM
CC(C)(C)OC(=O)C[C@@H]1C/C=C\C[C@H](CC(=O)N(CCO)Cc2ccccc2)C(=O)N[C@@H](Cc2c[nH]c3ccccc23)COC1=O	none (no result: RORg inh, FBPA coupling cs, VP16 counter)
NC/C=C/C(=O)O	none (no result: ELG1 DNA repair)
Cc1ccc(-c2noc(CSc3ccccc3)n2)cc1	ELG1 DNA repair inconclusive, RORg inh inconclusive, VP16 counter 2µM
COc1ccc(/C=N\NC(=O)c2ccccc2Br)cc1COc1ccc(F)cc1	RORg inh inconclusive
COC(=O)C1=C(C(=O)OC)[C@@H]2N(C)c3ccccc3[C@@]23C[C@@H](C(=O)OC)N(S(=O)(=O)c2ccc4c(c2)OCCN4C)C3=N1	none (no result: ELG1 DNA repair, RORg inh, TSHR antag, VP16 counter)
COc1ccc(C(=O)CSc2nc(C)cc(=O)[nH]2)cc1	none (no result: VP16 counter)
Cc1cc2c(cc1Cl)C(c1ccc3c(c1)OCO3)CC(=O)O2 (stereo unspecified)	none (no result: ELG1 DNA repair, TSHR antag)
O=C(c1cn(Cc2ccccc2)nc1-c1cccnc1)N1CCN(Cc2ccccc2)CC1	none (no result: RORg inh, FBPA coupling cs, VP16 counter)
C=CCn1c(O)c(N=NC(=S)Nc2cccc(OC)c2)c2ccccc21	RORg inh 0.79µM, VP16 counter 2.5µM
Cc1nc(NC(C)c2ccccc2)c2oc3ccccc3c2n1 (stereo unspecified)	ELG1 DNA repair inconclusive, RORg inh inconclusive, VP16 counter 13µM
Cc1ccc(C(=O)N/N=C\c2ccc(-c3ccc(Cl)c(Cl)c3)o2)cn1	RORg inh inconclusive, VP16 counter inconclusive
COc1ccc(Cl)cc1NC(=O)CN1CCC(n2nnc3ccccc32)CC1	ELG1 DNA repair 7.3µM, RORg inh inconclusive
O=C(Nc1ccccc1)NN(C(=O)CCl)c1ccccc1	ELG1 DNA repair 23.1µM, RORg inh inconclusive, VP16 counter inconclusive
O=C(c1ccncc1)N1CCC2(CCCN(c3cccc(-c4ccccc4)c3)C2)CC1	none (no result: ELG1 DNA repair, TSHR antag)
Cc1cc2cc(C(c3nnnn3Cc3ccco3)N3CCCCC3)c(=O)[nH]c2cc1C (stereo unspecified)	none
CS(=O)(=O)Oc1ccc2c(c1)O/C(=C\c1cccc([N+](=O)[O-])c1)C2=O	ELG1 DNA repair 18.3µM
Cc1nc2ccccc2n1CC(=O)NC1CCCCCC1	ELG1 DNA repair 15µM, VP16 counter 20µM
COc1cc(NC(=S)Nc2ccc(OC(F)F)cc2)cc(OC)c1	ELG1 DNA repair inconclusive, RORg inh 10µM, VP16 counter inconclusive
CC(C)NC(=O)N1CC[C@@]2(CCCN(C(=O)Oc3ccccc3)C2)C1	none (no result: ELG1 DNA repair, TSHR antag)
CNC(=O)CSc1nc2cccnc2n1-c1ccc(F)cc1	none
CCN(Cc1ccc2c(c1)OCO2)C(=O)CSc1nc(C)nc2sc(C)c(C)c12	ELG1 DNA repair 18.3µM (no result: RORg inh, FBPA coupling cs, VP16 counter)
COc1ccc(-n2c(=O)c(CCc3ccccc3)nc3cnc(N4CCNCC4)nc32)cc1	RORg inh inconclusive, VP16 counter inconclusive (no result: ELG1 DNA repair, TSHR antag)
